# Records with an inconclusive call do not appear. Where a call stands in place of a potency, no number is given. The source made the active and inactive calls. The call rests on the fitted dose curve; in most records, active means well fitted inhibition curve with a large enough effect; inconclusive means small, poorly fitted or top-dose-only effect; inactive means flat fitted curve, though single readings scatter.
# Target: Calcium and integrin-binding protein 1 (Homo sapiens) (UniProt Q99828)
# Test: Primary qHTS for Identification of Calcium Integrin Binding Protein 1 (CIB1) Competitor (AID 1508620); further: top concentration of the series differs between compounds
# Conditions: CIB1-GST / FITC-alphaIIb peptide fluorescence polarization; series mostly up to 114 µM
# Outline: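 Fluorescence polarization competition: GST-tagged CIB1 (1 uM final) preincubated with compound 15 min at room temperature, then FITC-labelled alphaIIb peptide (100 nM final) added. After 15 min at room temperature, polarization read at Ex 480/Em 540.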
# Sequence of Calcium and integrin-binding protein 1 (Homo sapiens) (Q99828 whole entry, looked up): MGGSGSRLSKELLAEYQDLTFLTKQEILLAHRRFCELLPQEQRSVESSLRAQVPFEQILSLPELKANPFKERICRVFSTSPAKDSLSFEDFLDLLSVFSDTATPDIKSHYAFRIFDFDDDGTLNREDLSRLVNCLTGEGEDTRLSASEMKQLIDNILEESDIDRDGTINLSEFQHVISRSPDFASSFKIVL
row,Structure (SMILES),Potency
1,COc1ccc(-c2cnc(N3CCC(C(N)=O)CC3)s2)cc1OC,inactive
2,Cc1cc(C)n2ncc(C(=O)Nc3ccccc3)c2n1,inactive
3,CC(=O)Nc1oc(-c2cccc3ccccc23)nc1C#N,inactive
4,N#Cc1nc(Nc2cc(F)cc(F)c2)c2ncn(CCCN3CCCC3)c2n1,inactive
5,COc1cc(CNc2ncnc3ccc(-c4c(C)noc4C)cc23)cc(OC)c1OC,inactive
6,Brc1sc2c(c1-c1nc3ccccc3s1)CCNC2,inactive
7,O=C1CCCC2=C1[C@@]1(CCC(c3ccccc3)C1)N=C(Nc1nc3ccccc3o1)N2 (some centres not stated),inactive
8,CCOC(=O)c1ccc(-n2c(C)cc(-c3nnc4n3CCCCC4)c2C)cc1,inactive
9,CC(C)c1ccccc1-c1nc(NCc2ccc(-c3cccnc3)cc2)c2ccccc2n1,inactive
10,CC(C)CN1CCN(C(=O)COC(=O)c2ccc(S(C)(=O)=O)c([N+](=O)[O-])c2)CC1,inactive
11,COc1ccc(C2c3c(n(Cc4ccccc4)cnc3=N)Oc3ccc4ccccc4c32)cc1OC (configuration not stated),inactive
12,O=C(c1ccccc1O)N(Cc1cccs1)Cc1cccs1,inactive
13,CN1CCN(c2cccc(Nc3nn4c(=O)c5ccc(C(F)(F)F)cc5nc4s3)c2)CC1,inactive
14,O=C(OCC#CCSc1nnc(-c2cccc3ccccc23)o1)c1ccc(F)nc1,inactive
15,CN(C)[S+](=O)([O-])c1ccc(-c2cncc(NC(=O)c3cccs3)c2)cc1,inactive
16,O=S(=O)(Nc1cccc2cccnc12)c1ccccc1,inactive
17,CCOC(=O)C1CCN(C(=O)C2(NC(=O)Nc3ccccc3Cl)CCC2)CC1,inactive
